Test results as given in the supplement of paper PMC12350171.
Structures can show the parent of a compound that is named as a salt. A number with no mark means an inactive call.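 How the source made its calls: active = AUC significantly below DMSO controls by Student t-fit with adjusted P under 0.01; inactive = not significantly reduced.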

test system: Haemophilus parainfluenzae; assay: growth AUC normalised to DMSO control (fraction of control); higher = less growth inhibition, active = hit call of the paper; details: 20 µM
How it was run: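 After two anaerobic passages, pathogens were added at a starting OD578 of 0.01 to pre-reduced mGAM plates holding compound at 20 μM with 1% DMSO; hemin and NAD were supplemented for Haemophilus parainfluenzae. Sealed with breathable membranes, plates were read at OD578 hourly for 24 h, in three biological replicates. The trapezoidal rule, applied up to the exponential-to-stationary transition, gave the growth-curve AUC, which was normalised to DMSO controls on the same plate.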

Structure (SMILES)	growth AUC normalised to DMSO control
CCOC(=O)C1=C(COCCN)NC(C)=C(C(=O)OC)C1c1ccccc1Cl (configuration not stated) [Amlodipine]	0.989
C[N+]1(CCCCC[N+]2(C)CCCC2)CCCC1 [Pentolinium bitartrate]	0.96
COc1cc(C)c(/C=C/C(C)=C/C=C/C(C)=C/C(=O)O)c(C)c1C [Acitretin]	0.995
CS(=O)(=O)c1ccc([C@@H](O)[C@@H](CO)NC(=O)C(Cl)Cl)cc1 [Thiamphenicol]	0.032 (active)
COc1ccc2cc([C@H](C)C(=O)O)ccc2c1 [(S)-Naproxen]	1
COc1ccc(CN(CCN(C)C)c2ccccn2)cc1 [Pyrilamine maleate]	0.99
COc1cc2nc(N3CCN(C(=O)c4ccco4)CC3)nc(N)c2cc1OC [Prazosin hydrochloride]	0.981
